Reference: the supplement of paper PMC7411640
Where a name gives a salt, the structure may show the parent alone.

Test system: MDA-MB-468
Test: phospho-S6 immunofluorescence (DAPI-normalised), per-plate z-score; higher = higher phospho-S6 signal (less pathway suppression)
Conditions: 24 h
Experimental: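 GPCR-targeted compound library (MedChemExpress HY-L006) tested on MDA-MB-468 PTEN-null TNBC cells in 384-well plates at 0.1, 1 or 10 uM, combined with vehicle, GDC0941 450 nM or lapatinib 1 uM, for 24 h. Phospho-S6 (S240/244) immunofluorescence normalised to DAPI and expressed as a per-plate z-score; values are the mean of biological triplicates.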

| SMILES | phospho-S6 immunofluorescence (z-score) (co-treatment: GDC0941 450 nM) | phospho-S6 immunofluorescence (z-score) (co-treatment: lapatinib 1 uM) | phospho-S6 immunofluorescence (z-score) (co-treatment: vehicle) |
| --- | --- | --- | --- |
| COC(=O)[C@H](c1ccccc1Cl)N1CCc2sccc2C1 [Clopidogrel (hydrogen sulfate)] (compound 10 µM) | 0.58 | -1.03 | -0.92 |
| COc1ccc(/C=C/C(=O)Nc2ccccc2C(=O)O)cc1OC [Tranilast (trans-)] (compound 10 µM) | 0.32 | -0.26 | 0.65 |
| NC(=O)C(c1ccccc1)(c1ccccc1)[C@@H]1CCN(CCc2ccc3c(c2)CCO3)C1 [Darifenacin (hydrobromide)] (compound 10 µM) | -1.6 | -1.5 | 0.03 |
| CCCc1nc(C(C)(C)O)c(C(=O)OCc2oc(=O)oc2C)n1Cc1ccc(-c2ccccc2-c2nnn[nH]2)cc1 [Olmesartan (medoxomil)] (compound 10 µM) | -0.4 | -0.27 | -0.03 |
| O=C(O)COc1cccc(CN(Cc2ccc(-n3cccn3)cc2)S(=O)(=O)c2cccnc2)c1 [Taprenepag] (compound 10 µM) | -0.91 | 0.34 | -0.73 |
| CN(C)CCc1c[nH]c2ccc(C[C@H]3COC(=O)N3)cc12 [Zolmitriptan] (compound 10 µM) | 0.87 | 0.6 | -0.48 |
| OC(CCN1CCCCC1)(c1ccccc1)C1CCCCC1 (centres undefined) [Trihexyphenidyl (hydrochloride)] (compound 10 µM) | -0.3 | -0.52 | 0.56 |
| CCN(CC)CCNC(=O)c1cc(Cl)c(N)cc1OC [Metoclopramide] (compound 10 µM) | -0.3 | 0.63 | -0.11 |
| Cc1ccc(F)cc1C(=O)Nc1ccc(C(=O)N2Cc3cccn3Cc3ccccc32)c(Cl)c1 [Lixivaptan] (compound 10 µM) | -2.79 | -0.79 | 0.62 |
| C[C@@H](O[C@H]1OCCN(Cc2nn(P(=O)(O)O)c(=O)[nH]2)[C@H]1c1ccc(F)cc1)c1cc(C(F)(F)F)cc(C(F)(F)F)c1 [Fosaprepitant (dimeglumine)] (compound 10 µM) | -2.28 | -0.65 | 0.39 |
| CCCCC[C@H](O)/C=C/[C@H]1[C@H](O)CC(=O)[C@@H]1C/C=C\CCCC(=O)O [Prostaglandin E2] (compound 10 µM) | -0.11 | 1.46 | -0.52 |
| COC1CCC(C(=O)c2ccc3nc4c(cc3c2)CCCO4)CC1 (centres undefined) (compound 10 µM) | -0.83 | 0.85 | 0.02 |
| CC(=O)[C@H]1CC[C@H]2[C@@H]3CC=C4C[C@@H](O)CC[C@]4(C)[C@H]3CC[C@]12C [Pregnenolone] (compound 10 µM) | 1.58 | 1.58 | 0.85 |
| CC(C)(C)NC[C@H](O)COc1nsnc1N1CCOCC1 [(S)-Timolol (Maleate)] (compound 10 µM) | -0.17 | 0.33 | -0.06 |
| Cc1cncc(CN2CCC(=C3c4ccc(Cl)cc4CCc4cccnc43)CC2)c1 [Rupatadine (Fumarate)] (compound 10 µM) | -1.47 | -2.09 | -1.45 |
| CC(ONC(=O)c1cc(C(F)(F)F)cc(C(F)(F)F)c1)C(=O)Nc1ccc(Cl)cc1 (centres undefined) (compound 10 µM) | -3.03 | -1.73 | -2.5 |
| CCc1nn(CCCN2CCN(c3cccc(Cl)c3)CC2)c(=O)n1CCOc1ccccc1 [Nefazodone (hydrochloride)] (compound 10 µM) | -4.37 | -2.37 | -1.26 |
| CC(C)(C)NCC(O)c1cc(O)cc(O)c1 (centres undefined) [Terbutaline (sulfate)] (compound 10 µM) | 0.52 | 1.51 | 1.44 |
| O=C(O)CCCN1CCC(O[C@@H](c2ccc(Cl)cc2)c2ccccn2)CC1 [Bepotastine (Beslilate)] (compound 10 µM) | -0.72 | -0.17 | 0.56 |
| CC(C)NC[C@H](O)COc1ccc(CCOCC2CC2)cc1 [Levobetaxolol (hydrochloride)] (compound 10 µM) | -0.39 | -0.2 | -0.19 |
| CCOc1ccccc1OCCN[C@H](C)Cc1ccc(OC)c(S(N)(=O)=O)c1 [Tamsulosin] (compound 10 µM) | -1.32 | 0.1 | -0.53 |
| O=C(CCCN1CC=C(n2c(=O)[nH]c3ccccc32)CC1)c1ccc(F)cc1 [Droperidol] (compound 10 µM) | -0.18 | 0.16 | 0.18 |
| Cc1cc2c(cc1CC(=O)c1sccc1S(=O)(=O)Nc1onc(C)c1Cl)OCO2 [Sitaxsentan (sodium)] (compound 10 µM) | 0.35 | 0.35 | 0.45 |
